Records with an inconclusive call do not appear. Activity calls are given as the source filed them. Calls come from the whole dose curve; as a rule, active = well fitted cell-killing curve with a large enough effect; inconclusive = small, poorly fitted or top-dose-only effect, or effect the other way; inactive = flat fitted curve, though single readings scatter.
Tests used:
Test in all cases: Primary qHTS to identify gynecologic anti-cancer compounds using libraries of approved drugs and bioactive compounds (AID 1345084); note: nearly all actives have a fitted effect of over 55% in size
C33A = conditions: Gynecologic cancer cell panel viability, ATPlite luminescence, 48 h; series mostly up to 57.5 µM
Summary of the method: (§1)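 Cell viability after 48 h drug treatment, ATPlite luminescence readout; five doses.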

CAOV3 = conditions: Gynecologic cancer cell panel viability, ATPlite luminescence, 48 h; series mostly up to 57.5 µM
Summary of the method: as §1

CASKI = conditions: Gynecologic cancer cell panel viability, ATPlite luminescence, 48 h; series mostly up to 57.5 µM
Summary of the method: as §1

Es-2 = conditions: Gynecologic cancer cell panel viability, ATPlite luminescence, 48 h; series mostly up to 57.5 µM
Summary of the method: as §1

HeLa = conditions: Gynecologic cancer cell panel viability, ATPlite luminescence, 48 h; series mostly up to 57.5 µM
Summary of the method: as §1

Hek293T = conditions: Gynecologic cancer cell panel viability, ATPlite luminescence, 48 h, control line for the selectivity index; series mostly up to 57.5 µM
Summary of the method: as §1

JEG-3 = conditions: Gynecologic cancer cell panel viability, ATPlite luminescence, 48 h; series mostly up to 57.5 µM
Summary of the method: as §1

OV90 = conditions: Gynecologic cancer cell panel viability, ATPlite luminescence, 48 h; series mostly up to 57.5 µM
Summary of the method: as §1

PA-1 = conditions: Gynecologic cancer cell panel viability, ATPlite luminescence, 48 h; series mostly up to 57.5 µM
Summary of the method: as §1

SKOV3 = conditions: Gynecologic cancer cell panel viability, ATPlite luminescence, 48 h; series mostly up to 57.5 µM
Summary of the method: as §1

Tov-21-G = conditions: Gynecologic cancer cell panel viability, ATPlite luminescence, 48 h; series mostly up to 57.5 µM
Summary of the method: as §1

Tov112D = conditions: Gynecologic cancer cell panel viability, ATPlite luminescence, 48 h; series mostly up to 57.5 µM
Summary of the method: as §1
% is set by controls: 0 for no effect and ±100 for the full control effect.

COC(=O)C[C@H]1C(C)(C)[C@H](OC(=O)C(C)C)C2CC3=C4CC(=O)O[C@@H](c5ccoc5)[C@]4(C)CCC3[C@@]1(C)C2=O (stereo partly specified)
inactive: Potency (C33A) | Potency (CAOV3) | outcome (CASKI) | Potency (Es-2) | Potency (HeLa) | Potency (Hek293T) | Potency (JEG-3) | Potency (OV90) | Potency (PA-1) | Potency (SKOV3) | Potency (Tov-21-G) | Potency (Tov112D)

CC1OC(OC2CCC3(C)C(CCC4(C)C3C=CC35OCC6(CCC(C)(C)CC63)CCC45C)C2(C)CO)C(OC2OC(CO)C(O)C(O)C2O)C(O)C1OC1OC(CO)C(O)C(O)C1O (stereo unspecified)
inactive: activity change, negative = cytotoxicity (C33A) 0.873% [at 11.6 µM] | activity change, negative = cytotoxicity (CAOV3) 14% [at 11.6 µM] | activity change, negative = cytotoxicity (CASKI) 3.54% [at 11.6 µM] | activity change, negative = cytotoxicity (Es-2) -0.667% [at 11.6 µM] | activity change, negative = cytotoxicity (HeLa) 5.87% [at 11.6 µM] | activity change, negative = cytotoxicity (Hek293T) 6.69% [at 11.6 µM] | activity change, negative = cytotoxicity (JEG-3) 8.45% [at 11.6 µM] | activity change, negative = cytotoxicity (OV90) -14.8% [at 11.6 µM] | activity change, negative = cytotoxicity (PA-1) 5.66% [at 11.6 µM] | activity change, negative = cytotoxicity (SKOV3) 6.92% [at 11.6 µM] | activity change, negative = cytotoxicity (Tov-21-G) 3.71% [at 11.6 µM] | activity change, negative = cytotoxicity (Tov112D) 11.6% [at 11.6 µM]

CSC(=O)OCC1=C[C@@H]2OC(=O)C3=CO[C@@H](O[C@@H]4O[C@H](CO)[C@@H](O)[C@H](O)[C@H]4O)[C@H]1[C@@H]32
inactive: Potency (C33A) | Potency (CAOV3) | outcome (CASKI) | Potency (Es-2) | Potency (HeLa) | Potency (Hek293T) | Potency (JEG-3) | Potency (OV90) | Potency (PA-1) | Potency (SKOV3) | Potency (Tov-21-G) | Potency (Tov112D)

C=C[C@H]1[C@H](O[C@@H]2O[C@H](CO)[C@@H](O)[C@H](O)[C@H]2O)OC=C(C(=O)OC)[C@H]1CCO
inactive: Potency (C33A) | Potency (CAOV3) | outcome (CASKI) | Potency (Es-2) | Potency (HeLa) | Potency (Hek293T) | Potency (JEG-3) | Potency (OV90) | Potency (PA-1) | Potency (SKOV3) | Potency (Tov-21-G) | Potency (Tov112D)

CC1OC(OC2C(OC3C(O[C@H]4CC[C@@]5(C)C(CC[C@]6(C)C5C(=O)CC5=C7CC(C)(C)CC(O)[C@]7(C)CC[C@]56C)C4(C)C)OC(C(=O)O)C(O)C3O)OCC(O)C2O)C(O)C(O)C1O (stereo partly specified)
inactive: activity change, negative = cytotoxicity (C33A) 2.35% [at 11.6 µM] | activity change, negative = cytotoxicity (CAOV3) 18.5% [at 11.6 µM] | activity change, negative = cytotoxicity (CASKI) 14.8% [at 11.6 µM] | activity change, negative = cytotoxicity (Es-2) -7.45% [at 11.6 µM] | activity change, negative = cytotoxicity (HeLa) 0.531% [at 11.6 µM] | activity change, negative = cytotoxicity (Hek293T) -3% [at 11.6 µM] | activity change, negative = cytotoxicity (JEG-3) -0.413% [at 11.6 µM] | activity change, negative = cytotoxicity (OV90) -4.22% [at 11.6 µM] | activity change, negative = cytotoxicity (PA-1) 14.2% [at 11.6 µM] | activity change, negative = cytotoxicity (SKOV3) 29.3% [at 11.6 µM] | activity change, negative = cytotoxicity (Tov-21-G) 4.68% [at 11.6 µM] | activity change, negative = cytotoxicity (Tov112D) 3.63% [at 11.6 µM]

CC1(C)C(=O)CCC2(C)C1C(O)C=C1COC(=O)C12O (stereo unspecified)
inactive: Potency (C33A) | Potency (CAOV3) | outcome (CASKI) | Potency (Es-2) | Potency (HeLa) | Potency (Hek293T) | Potency (JEG-3) | Potency (OV90) | Potency (PA-1) | Potency (SKOV3) | Potency (Tov-21-G) | Potency (Tov112D)

On1ncc(C2CCNCC2)c1-c1cccc(-c2ccccc2)c1
inactive: Potency (C33A) | Potency (CAOV3) | outcome (CASKI) | Potency (Es-2) | Potency (HeLa) | Potency (Hek293T) | Potency (JEG-3) | Potency (OV90) | Potency (PA-1) | Potency (SKOV3) | Potency (Tov-21-G) | Potency (Tov112D)

COC(=O)[C@H](c1ccccc1Cl)N1CCC2SC(=O)C=C2C1 (stereo partly specified)
inactive: Potency (C33A) | Potency (CAOV3) | outcome (CASKI) | Potency (Es-2) | Potency (HeLa) | Potency (Hek293T) | Potency (JEG-3) | Potency (OV90) | Potency (PA-1) | Potency (SKOV3) | Potency (Tov-21-G) | Potency (Tov112D)

C[C@@H]1O[C@@H](OC2C(O[C@H]3[C@H](O[C@H]4CC[C@@]5(C)C(CC[C@]6(C)C5CC=C5C7CC(C)(C)CC(O)[C@]7(C)CC[C@]56C)C4(C)C)O[C@H](C(=O)O)[C@@H](O)[C@@H]3O)OC(CO)C(O)C2O)[C@H](O)[C@H](O)[C@H]1O (stereo partly specified)
inactive: activity change, negative = cytotoxicity (C33A) 9.23% [at 11.6 µM] | activity change, negative = cytotoxicity (CAOV3) 0.0107% [at 11.6 µM] | activity change, negative = cytotoxicity (CASKI) 13.1% [at 11.6 µM] | activity change, negative = cytotoxicity (Es-2) 2.61% [at 11.6 µM] | activity change, negative = cytotoxicity (HeLa) 3.53% [at 11.6 µM] | activity change, negative = cytotoxicity (Hek293T) 5.4% [at 11.6 µM] | activity change, negative = cytotoxicity (JEG-3) 7.17% [at 11.6 µM] | activity change, negative = cytotoxicity (OV90) 7.68% [at 11.6 µM] | activity change, negative = cytotoxicity (PA-1) 0.277% [at 11.6 µM] | activity change, negative = cytotoxicity (SKOV3) 6.34% [at 11.6 µM] | activity change, negative = cytotoxicity (Tov-21-G) 5% [at 11.6 µM] | activity change, negative = cytotoxicity (Tov112D) 11.6% [at 11.6 µM]

CC(C)=CC[C@H]1O[C@]2(O)C([C@H]3CCC4[C@@]5(C)CC[C@H](O[C@@H]6O[C@H](CO)[C@H](O)[C@H](O[C@@H]7O[C@H](CO)[C@@H](O)[C@H](O)[C@H]7O)[C@H]6O[C@@H]6O[C@@H](C)[C@H](O)[C@@H](O)[C@H]6O)C(C)(C)C5CC[C@@]4(C)[C@]3(C)[C@H]2O)[C@@]1(C)O (stereo partly specified)
inactive: activity change, negative = cytotoxicity (C33A) 1.02% [at 11.6 µM] | activity change, negative = cytotoxicity (CAOV3) 7.68% [at 11.6 µM] | activity change, negative = cytotoxicity (CASKI) -0.575% [at 11.6 µM] | activity change, negative = cytotoxicity (Es-2) -1.48% [at 11.6 µM] | activity change, negative = cytotoxicity (HeLa) -4.09% [at 11.6 µM] | activity change, negative = cytotoxicity (Hek293T) 0.87% [at 11.6 µM] | activity change, negative = cytotoxicity (JEG-3) 13.4% [at 11.6 µM] | activity change, negative = cytotoxicity (OV90) -2.06% [at 11.6 µM] | activity change, negative = cytotoxicity (PA-1) 0.425% [at 11.6 µM] | activity change, negative = cytotoxicity (SKOV3) 28% [at 11.6 µM] | activity change, negative = cytotoxicity (Tov-21-G) -2.04% [at 11.6 µM] | activity change, negative = cytotoxicity (Tov112D) 6.89% [at 11.6 µM]

C=C1CC23CC(=O)C4C(CO)(CO)CCCC4(C)C2CCC1C3 (stereo unspecified)
inactive: Potency (C33A) | Potency (CAOV3) | outcome (CASKI) | Potency (Es-2) | Potency (HeLa) | Potency (Hek293T) | Potency (JEG-3) | Potency (OV90) | Potency (PA-1) | Potency (SKOV3) | Potency (Tov-21-G) | Potency (Tov112D)

O=C(/C=C/c1ccc(O)cc1)OC[C@@]1(O)C=C[C@@H]2C(C(=O)O)=CO[C@@H](O[C@@H]3O[C@H](CO)[C@@H](O)[C@H](O)[C@H]3O)[C@@H]21
inactive: Potency (C33A) | Potency (CAOV3) | outcome (CASKI) | Potency (Es-2) | Potency (HeLa) | Potency (Hek293T) | Potency (JEG-3) | Potency (OV90) | Potency (PA-1) | Potency (SKOV3) | Potency (Tov-21-G) | Potency (Tov112D)

C=C(COC(=O)C(C)C)C1Oc2cc(C(C)=O)ccc2C1OC(=O)C(C)C (stereo unspecified)
inactive: Potency (C33A) | Potency (CAOV3) | outcome (CASKI) | Potency (Es-2) | Potency (HeLa) | Potency (Hek293T) | Potency (JEG-3) | Potency (OV90) | Potency (PA-1) | Potency (SKOV3) | Potency (Tov-21-G) | Potency (Tov112D)

Reference: PubChem BioAssay (NCATS)
